Source: PubChem BioAssay (EPA / NIEHS)
Values joined by “and” are separate entries in the source; they are usually repeats but may differ in a detail not shown here. Identical values can stand only once. A structure can be active in one record and inactive in another. Active and inactive are the calls of the source. The calls were made as follows: active = hit-call score of the fitted dose curve at least 0.9, where 1 is the maximum; inactive = score below 0.9.

These molecules were tested on Intercellular Adhesion Molecule 1 (ICAM1), ICAM1 (gene 3383) (assay: BSK_3C_ICAM1: BioMAP Diversity Plus: 3C Assay for Intercellular Adhesion Molecule 1 (ICAM1) Biomarker Activity (AID 2283003)). Conditions: primary human endothelial cells (HUVEC); actives raise or lower the signal.
Protocol: BSK_3C is a cell-based, multiplexed-readout assay that uses umbilical vein endothelium, a human vascular primary cell, with measurements taken at 24 hours after chemical dosing in a 96-well plate.BSK_3C_ICAM1 is an assay component measured in the BSK_3C assay. It measures ICAM-1 antibody related to regulation of gene expression using ELISA technology.Data from the assay component BSK_3C_ICAM1 was analyzed into 1 assay endpoint. This assay endpoint, BSK_3C_ICAM1, was analyzed with bidirectional fitting relative to DMSO as the negative control and baseline of activity. Using a type of binding reporter, gain or loss-of-signal activity can be used to understand changes in the signaling as they relate to the gene ICAM1. Furthermore, this assay endpoint can be referred to as a primary readout, because this assay has produced multiple assay endpoints where this one serves a signaling function. To generalize the intended target to other relatable targets, this assay endpoint is annotated to the cell adhesion molecules intended target family, where the subfamily is Immunoglobulin CAM.
The levels of cell surface (or secreted, indicated by the prefix "s") biomarker endpoints were measured by ELISA. Overt cytotoxicity to cells in confluent adherent cultures (all systems other than the BT system) was assessed by measuring total protein levels using sulforhodamine B (SRB) staining in parallel cultures at the time of biomarker measurements, indicated as SRB endpoints. For proliferation assays for adherent cell types, individual cell types are cultured at sub-confluence and relative cell numbers quantified by SRB staining at time points optimized for each system (48 h: 3C and CASM3C systems; 72 h: BT and HDF3CGF systems; 96 h: SAg system). SRB was performed by staining cells with 0.1% SRB after fixation with 10% TCA and reading wells at 560 nm.Viability and proliferation of PBMC (T cells) was quantified by Alamar Blue reduction for the SAg and BT systems. For PBMC viability (referred to as PBMC Cytotoxicity within the assay endpoint names), cells were plated (75,000/well in a 96-well plate) and then chemical samples added for 1 h before addition of activators, SEB and TSST-1 (20 ng/mL final concentration each). Cells were incubated for 90 h. Then, Alamar Blue (20 uL/well) (Invitrogen, Cat DAL1100) was added for 6 h, and the plates were read with a fluorescence microplate reader at 546/580 nm (excitation/emission). For PBMC proliferation, cells were plated and activated as above but incubated for only 16 h prior to addition of Alamar Blue. Plates were read after 6 h.
`c1cc2ccc3cccc4ccc(c1)c2c34` was tested, and the outcome was “inactive”.
In the case of `Clc1ccc(C(Cl)(Cl)Cl)cc1`, the outcome is reported as “inactive”.
In the case of `Oc1c(Cl)c(Cl)c(Cl)c(Cl)c1Cl`, the AC50 is reported as 33.7 µM (active) and the outcome is reported as “inactive”.
`COc1ccc(O)c(C(C)(C)C)c1` was tested, and the outcome was “inactive”.
For `Sc1ccccc1`, the outcome was “inactive”.
In the case of `c1ccc(-c2ccccc2)cc1`, the outcome is reported as “inactive”.
In the case of `C=CC(N)=O`, the outcome is reported as “inactive”.
For `Oc1ccc(Cl)cc1Cl`, the outcome was “inactive”.
`Oc1ccc(C(c2ccc(O)cc2)(C(F)(F)F)C(F)(F)F)cc1` was tested, and the AC50 was 38.3 µM (active).
With `ClC1=C(Cl)[C@]2(Cl)[C@@H]3[C@H]4C[C@H]([C@@H]5O[C@H]45)[C@@H]3[C@@]1(Cl)C2(Cl)Cl` the outcome was “inactive”.
`C=CC(=O)NCNC(=O)C=C` was tested, and the outcome was “inactive”.
`CO/C=C(/C(=O)OC)c1ccccc1COc1cccc(C(F)(F)F)n1` was tested, and the outcome was “inactive”.
In the case of `O=NN(c1ccccc1)c1ccccc1`, the outcome is reported as “inactive”.
For `Cc1ccccc1[N+](=O)[O-]`, the outcome was “inactive”.
In the case of `CCCCCCOC(=O)c1ccccc1C(=O)OCCCCCC`, the outcome is reported as “inactive”.
With `CCCCCCCCCc1ccc(O)cc1` the AC50 was 15.4 µM (active).
`Cc1cccc([N+](=O)[O-])c1` was tested, and the outcome was “inactive”.
In the case of `ClC1=C(Cl)[C@]2(Cl)[C@@H]3[C@@H]4C[C@@H]([C@H]5O[C@@H]45)[C@@H]3[C@@]1(Cl)C2(Cl)Cl`, the outcome is reported as “inactive”.
With `CN(C)c1nc(=O)n(C2CCCCC2)c(=O)n1C` the outcome was “inactive”.
For `NS(=O)(=O)C(F)(F)C(F)(F)C(F)(F)C(F)(F)C(F)(F)C(F)(F)C(F)(F)C(F)(F)F`, the outcome was “inactive” and the AC50 was 56.8 µM (active) and 51.5 µM (active).
With `CN(C)CCO` the outcome was “inactive”.
With `C[C@]12CCC(=O)C=C1CC[C@@H]1[C@@H]2CC[C@]2(C)C(=O)CC[C@@H]12` the outcome was “inactive”.
`CCSC(=O)N(CC)C1CCCCC1` was tested, and the outcome was “inactive”.
With `CCC(C)(c1ccc(O)cc1)c1ccc(O)cc1` the outcome was “inactive”.
In the case of `CCOCCOC(C)=O`, the outcome is reported as “inactive”.
For `CC(C)C(=O)OCC(C)(C)C(OC(=O)C(C)C)C(C)C` (stereo not given), the outcome was “inactive”.
In the case of `CC#Cc1cc(C)nc(Nc2ccccc2)n1`, the outcome is reported as “inactive”.
With `ClC1=C(Cl)[C@]2(Cl)[C@@H]3[C@@H](Cl)[C@H]4O[C@H]4[C@@H]3C1(Cl)C2(Cl)Cl` the outcome was “inactive”.
With `O=C(O)C(F)(F)C(F)(F)C(F)(F)C(F)(F)C(F)(F)C(F)(F)C(F)(F)C(F)(F)F` the outcome was “inactive”.
`CCCCCCCCCC[N+](C)(C)CCCCCCCCCC` was tested, and the AC50 was 6.48 µM (active).
`CCCN(CCC)N=O` was tested, and the outcome was “inactive”.
For `Cc1ccccc1CO[C@@H]1C[C@@]2(C(C)C)CC[C@]1(C)O2`, the outcome was “inactive”.
For `CC(C)(O)C(=O)Nc1ccc([N+](=O)[O-])c(C(F)(F)F)c1`, the outcome was “inactive”.
`O=C(NC(=O)c1cc(F)c(F)cc1Cl)Nc1cc(F)ccc1N1CCC(C(=O)O)CC1` was tested, and the outcome was “inactive”.
`C1CC2OC2CC1C1CO1` (stereo not given) was tested, and the outcome was “inactive”.
`O=C(O)C(F)(F)C(F)(F)C(F)(F)C(F)(F)C(F)(F)F` was tested, and the outcome was “inactive”.
In the case of `O=C(O)C(F)(F)C(F)(F)C(F)(F)C(F)(F)C(F)(F)C(F)(F)C(F)(F)C(F)(F)C(F)(F)F`, the AC50 is reported as 46.5 µM (active) and 58.4 µM (active) and the outcome is reported as “inactive”.
